Laboratory results published in PubChem BioAssay AID602289 (National Center for Advancing Translational Sciences (NCATS), 2012).
The campaign covered roughly 2,400 compounds. About 40 (2%) were called active. About 1% were inconclusive and are not listed.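 Rule for the calls: active = inhibition at or above 60%; inconclusive = inhibition from 0% up to below 60%; inactive = no inhibition observed.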 The list comes from a sample in which actives are over-represented; it also holds similar structures and randomly drawn compounds.

Test: qHTS Assay for Small Molecule Inhibitors of Mitochondrial Division or Activators of Mitochondrial Fusion: Hit Validation in Malachite Green Assay;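 for inhibition: plate controls were DMSO wells with GTPase for no effect and protein-free buffer wells for full effect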
Conditions: purified GTPase, malachite green phosphate release, A650; stronger effect = higher value
Excerpt: The budding yeast S. cerevisiae is a powerful system to study mitochondrial fusion. Unlike other organisms, yeast cells without functional mitochondrial DNA (mtDNA) can be propagated and studied as long as they maintain a mitochondrial compartment and are provided with a fermentable carbon source. When mitochondrial fusion is blocked in yeast, mitochondrial tubules rapidly fragment and division continues unopposed. Under conditions where fusion is compromised in mammalian cells, nearly identical changes in mitochondrial structure have been observed. Thus, these findings indicate that steady state mitochondrial structure in cells is a characteristic and specific indicator of fusion activity. Mounting evidence has pointed to a connection between mitochondrial dynamics and apoptosis in mammalian cells. These studies indicate that in mammalian cells mitochondrial dynamics are more integrated into cellular processes than in yeast cells and have evolved not only to distribute the organelle but also to aid in the regulation of cellular homeostasis. Mitochondrial fusion proteins attenuate apoptosis by inhibiting the release of cytochrome c from mitochondria, in part by controlling cristae structures. Thus, small molecules that inhibit mitochondrial fusion may promote apoptosis and potentially act as novel chemotherapeutics and stimulation of apoptosis has become an attractive target of anti-cancer therapies. To identify inhibitors of mitochondrial division, we exploit the growth phenotypes of mitochondrial fusion-defective mutants. The temperature sensitive fusion alleles, such as fzo1-1 and mgm1-5, cause mitochondrial membranes to fragment in cells under non-permissive conditions and cells lose mtDNA, and are unable to grow in the presence of non-fermentable carbon source glycerol. Inhibiting mitochondrial division rescues growth. The hits were tested by the assay provider in a malachite green assay. NIH Chemical Genomics Center [NCGC] NIH Molecular Libraries Probe Production Centers Network [MLPCN] MLPCN Grant: MH081279 Assay Submitter (PI): Jodi M. Nunnari
Malachite Green Reagent Malachite Green carbinol base- Aldrich 229105 Ammonium molybdate - Sigma A7302 For 100 mL Malachite Green reagent in 1N HCl 16 mL conc. HCL + 32 mL H20 = 48 mL 4N HCl 34 mg malachite green base into 40 mL 1N HCl (10 mL 4N HCl + 30 mL H20) 1 g ammonium molybdate in 15 mL 4N HCl Mix Solutions together. Bring up to […] with H2O. Filter using a 0.2 um tissue culture filter unit (has plastic bottle attached) store at 4 masculine C. (Avoid Glassware/Plastics washed in detergent. Mix solutions in 50 mL conical vials.) For 20 uL reaction volume 1.0 uL Test Drug or DMSO: Added first to each well […]: 25 mM Hepes/Pipes pH 7.0 (H/P) 2.0 uL: 50 mM MgCl2 (final 5mM) 2.32 uL: 1 M NaCl (with contributing protein salt, Final = 150mM) 13.4 uL per reaction. Can be mixed in larger volume (Mini Master Mix) 1.6 uL: Protein 7.5 uM or Protein Freezing Buffer. (Final = 0.6uM) After Protein Added to mini Master Mix, 15ul Total Master Mix added to each well with drug. 4 uL: 500 uM GTP (Final = 100uM), Dilute with 25 mM H/P, store on ice. 20 uL Total Volume Make Master Mix: (Calculate desired reactions and add a few for multi-channel pipetting volume). Multiply the number of desired reactions by 13.4 uL for total Mini Master volume. Multiply the number of desired reactions by 1.6 uL for total Protein volume. Mix, and keep on ice until added to wells. Add 15 uL of Master Mix to each reaction well, incubate with drug for 10 min. For Positive (No Drug) controls add 15 uL Master Mix to wells with only 1 uL DMSO. Make PFB (Protein Freezing Buffer) (no Protein) Master Mix. Multiply the number of desired reactions by 13.4 uL for total Mini Master volume. Multiply the number of desired reactions by 1.6 uL for total PFB volume. Mix, and keep on ice until added to wells Add 10 uL of PFBMaster Mix to each Phosphate Standards well, and 15 uL to each negative control well with DMSO. […]
For `CCCCn1c(N2CCC(Cc3ccccc3)CC2)nc2c1c(=O)[nH]c(=O)n2C`, the inhibition was “inactive”. With `C=CCSc1nc(N)c(C#N)c(-c2ccc(C)cc2)c1C#N` the inhibition was “inactive”. In the case of `CCOC(=O)c1sc(NC(=O)c2ccco2)c(C#N)c1C`, the inhibition is reported as “inactive”. In the case of `CC1=C(C(=O)OCc2ccccc2)C(/C=C/c2ccccc2)N2C(=O)CCSC2=N1` (centres undefined), the inhibition is reported as “inactive”. For `O=c1c2ccccc2sn1-c1cc(S(=O)(=O)N2CCOCC2)ccc1N1CCCC1`, the inhibition was 103% (active). In the case of `Nc1nc(Nc2cccc(Cl)c2)nc(NCc2ccco2)c1[N+](=O)[O-]`, the inhibition is reported as “inactive”. With `CN(C)c1cccc(NC(=O)c2ccco2)c1` the inhibition was “inactive”. In the case of `COc1ccccc1NC(=O)N(Cc1ccccc1)c1ccccn1`, the inhibition is reported as “inactive”. For `Cn1c2ccccc2c2c(C(=O)N3CCN(c4ccccc4)CC3)cn(C3CCCC3)c(=O)c21`, the inhibition was “inactive”. For `CCOC(=O)c1c(NC(=O)C(C)OC(=O)C2=COCCO2)sc2c1CCCC2` (centres undefined), the inhibition was “inactive”. In the case of `COc1cccc(COc2ccc3ccc(=O)oc3c2)c1`, the inhibition is reported as “inactive”. With `Cc1ccc(C(=O)CSc2nc(C(C)C)nc3ccccc23)cc1` the inhibition was “inactive”. In the case of `CNC(=O)c1ccsc1NC(=O)c1ccccc1`, the inhibition is reported as “inactive”. With `CC(C)(C)c1ccc(/C=C/C(=O)Nc2ncccn2)cc1` the inhibition was “inactive”. For `Cc1c(NC(=O)c2cccs2)cccc1-c1nc2ccccc2s1`, the inhibition was 85.9% (active). In the case of `COC(=O)c1c(NC(=O)c2ccc(C)o2)sc2c1CCCCC2`, the inhibition is reported as “inactive”. In the case of `O=C(Nc1ccccc1N1CCCC1)c1ccc2ccccc2c1`, the inhibition is reported as “inactive”. With `O=C(CCCN1C(=O)/C(=C/c2ccccc2)SC1=S)Nc1ccccc1O` the inhibition was “inactive”. In the case of `C=C(C)Cn1c(N2CC(C)CC(C)C2)nc2c1c(=O)[nH]c(=O)n2C` (centres undefined), the inhibition is reported as “inactive”. In the case of `CCOC(=O)Nc1sc2c(c1C#N)CCC(C)C2` (centres undefined), the inhibition is reported as “inactive”. In the case of `CC(/C=N/NC(=O)CSc1nnc(SCc2ccccc2)s1)=C\c1ccco1`, the inhibition is reported as “inactive”. For `O=C(/C=C/c1ccco1)c1ccc(NC(=O)C23CC4CC(CC(C4)C2)C3)cc1`, the inhibition was 80.4% (active). In the case of `Cc1occc1C(=O)NC1CCCCCCC1`, the inhibition is reported as “inactive”. For `CCCCCCSc1ccc([C@@H]2[C@@H]3C(=O)N(C)C(=O)[C@@H]3[C@]3(C(=O)OC)CCCCN23)cc1OC`, the inhibition was “inactive”. For `CCOc1ccc(CN(C(=O)c2cc3ccccc3oc2=O)C2CC2)cc1`, the inhibition was “inactive”. For `CCOC(=O)c1n[nH]n2c1nc(=O)c1ccccc12`, the inhibition was “inactive”. For `CCOC(=O)c1c(C)[nH]c(C)c1C(=O)COC(=O)/C=C/c1ccc(Cl)cc1`, the inhibition was “inactive”. For `N#Cc1ccc(-c2ccccc2)nc1SCC(=O)c1cc2ccccc2oc1=O`, the inhibition was “inactive”. With `C=CCN(c1ccccc1)S(=O)(=O)c1ccc2c(c1)NC(=O)C(C)S2` (centres undefined) the inhibition was “inactive”. In the case of `COc1ccc(C(=O)CSc2ccc(-c3ccc(C)cc3)nn2)cc1`, the inhibition is reported as “inactive”. In the case of `O=C(c1ccc(COc2ccc(Cl)cc2)o1)N1CCN(Cc2ccc3c(c2)OCO3)CC1`, the inhibition is reported as “inactive”. In the case of `CCCCc1c(C)nc2ccccc2c1SCCC#N`, the inhibition is reported as 73.5% (active). For `Cc1c(/C=N\NC(=O)C2COc3ccc(C(C)(C)C)cc3O2)c2ccccc2n1C` (centres undefined), the inhibition was “inactive”. In the case of `O=C(CCc1ccc(Oc2cc([N+](=O)[O-])cc([N+](=O)[O-])c2)cc1)Nc1cccc(Cl)c1`, the inhibition is reported as “inactive”. In the case of `CCOC(=O)c1ccc(NC(=S)N2CCSC2c2ccc(Cl)cc2)cc1` (centres undefined), the inhibition is reported as “inactive”. For `Cc1nc(CS(=O)(=O)c2ccc(Cl)cc2)cc(Sc2ccccc2Cl)n1`, the inhibition was “inactive”. For `CC1=C(C)CC(C(=O)NNC(=O)c2csc3c2CCC(C(C)(C)C)C3)C(C(=O)O)C1` (centres undefined), the inhibition was “inactive”. For `CCNC(=O)c1ccccc1CCc1ccccc1`, the inhibition was “inactive”. For `CCc1ccccc1NC(=O)/C(C#N)=C/c1ccc(Sc2ccccc2)o1`, the inhibition was “inactive”. With `COc1ccc(/C(N)=N/OC(=O)C2CCC(=O)N2S(=O)(=O)c2ccc(C)cc2)cc1` (centres undefined) the inhibition was “inactive”. In the case of `O=C(Nc1cccc(Br)c1)c1ccccc1-c1ccccc1`, the inhibition is reported as “inactive”. For `O=C1C=C(c2cccc(Cl)c2)C[C@@H](c2ccc3c(c2)OCO3)C1`, the inhibition was “inactive”. In the case of `COc1ccc(C(=O)NC2(C(F)(F)F)NC(=O)N(CCCc3ccccc3)C2=O)c(OC)c1OC` (centres undefined), the inhibition is reported as “inactive”. In the case of `CCN(CC(=O)Nc1cc(S(=O)(=O)N2CCCCC2)ccc1Cl)Cc1ccccc1`, the inhibition is reported as “inactive”. With `CN(C(=O)C(Cl)Cl)c1ccc(OC(=O)c2ccco2)cc1` the inhibition was “inactive”. For `Cc1cc(Cl)cc(Cl)c1OCCOc1cccc2cccnc12`, the inhibition was “inactive”. For `O=C(c1cc(S(=O)(=O)N2CCN(c3ccccc3)CC2)ccc1Cl)N1CCCCCCC1`, the inhibition was “inactive”. In the case of `Cc1ccc(C)c(NC(=O)c2ccccc2Sc2ccc([N+](=O)[O-])cc2Cl)c1`, the inhibition is reported as “inactive”. With `CCCc1cc(C(N)=O)c(NC(=O)c2ccoc2C)s1` the inhibition was 101% (active). With `Cc1cc(C)nc(NC(=O)/C=C/c2ccccc2Cl)c1` the inhibition was “inactive”. In the case of `COc1ccc(NC(=O)CN(C)C(=O)c2ccccc2CCc2ccccc2)cc1`, the inhibition is reported as “inactive”. In the case of `Cc1c(Cl)cccc1Nc1nc(N)nc(CSc2nc3ccccc3s2)n1`, the inhibition is reported as “inactive”. For `CC(=O)c1cccc(NC(=O)c2ccc(-c3ccccc3[N+](=O)[O-])o2)c1`, the inhibition was “inactive”. With `CCOC(=O)c1sc(NC(=O)c2ccncc2)c(C#N)c1C` the inhibition was 104% (active). With `O=C(c1cn(Cc2ccccc2)nc1-c1ccc(Cl)cc1)N1CCN(c2ccccn2)CC1` the inhibition was “inactive”. With `COc1cccc(-c2nnc(NC(=O)c3ccc4ncsc4c3)o2)c1` the inhibition was “inactive”. In the case of `O=c1c2ccccc2nc(/C=C/c2cccnc2)n1Cc1ccccc1`, the inhibition is reported as “inactive”. With `CCCCCn1c(SCCC(C)C)nc2c1c(=O)[nH]c(=O)n2C` the inhibition was 96.1% (active). For `Cc1ccc2c(nc3s/c(=C\c4ccc(-c5ccccc5C(=O)O)o4)c(=O)n32)c1C`, the inhibition was 86.5% (active). With `NC(=O)c1cc(Cc2ccccc2)sc1NC(=O)c1ccco1` the inhibition was 102% (active). For `CCN(CC)c1ccc(/C=N/NC(=O)c2ccc([N+](=O)[O-])cc2)cc1`, the inhibition was “inactive”. In the case of `Cc1cc(SCC(=O)c2ccc(Cl)cc2)nc(=O)[nH]1`, the inhibition is reported as 96.8% (active). With `Cc1ccc(SCCNS(=O)(=O)c2ccc3c(c2)OCCO3)cc1` the inhibition was “inactive”. With `COc1cc2c(c(OC)c1OC)-c1c(cc3c(c1O)OCO3)C[C@@H](C)[C@@H](C)C2` the inhibition was “inactive”. In the case of `CC(C)n1c(C(=O)OCC(=O)NCc2ccc3c(c2)OCO3)cc2sccc21`, the inhibition is reported as “inactive”. With `Cc1nc(NCc2ccccn2)c2c3c(sc2n1)CCCC3` the inhibition was “inactive”. With `COc1ccccc1C1CC(c2ccc(Br)cc2)=NN1C(=O)c1cccnc1` (centres undefined) the inhibition was “inactive”. For `O=C(COc1ccc(F)cc1Br)Nc1ccccc1N1CCOCC1`, the inhibition was “inactive”. With `CC(C)COc1ccc(S(=O)(=O)NNC(=O)c2cc3ccccc3o2)cc1` the inhibition was “inactive”.
